# Results from PubChem BioAssay AID1508622 (National Center for Advancing Translational Sciences (NCATS), 2021).
# A number with no mark means an inactive call. Calls of active or inactive are those of the source. The call rests on the fitted dose curve; in most records, active means well fitted activation curve with a large enough effect; inconclusive means small, poorly fitted or top-dose-only effect; inactive means no such curve, though single readings can be large or run the other way.
# Assay: Confirmatory qHTS for Identification of Small Molecule Activators of Huntingtin-Antisense Promoter Activity
# Settings: HEK293 HTT-AS promoter firefly luciferase reporter, 24 h; series mostly up to 57.5 µM; activity change, positive = activation: at the top concentration
# Outline: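 Plated reporter HEK293 cells (24 h) received library compounds at up to 57.5 uM final or 50 uM PTC124, incubated 24 h at 37C; firefly luciferase luminescence was then recorded with Dual-Glo reagent.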
# Potency means the concentration at half of the fitted maximal effect.
Compound,"activity change, positive = activation [%]",Potency
COc1cc(CN(C(=O)COc2ccc(Br)cc2)c2ccccn2)cc(OC)c1OC,-54.6,
CSc1ccc(CCNC(=O)C2CCCN(S(=O)(=O)N(C)c3ccc(F)cc3)C2)cc1 (centres undefined),-67.7,
COc1ccc(NC(=O)c2cc(S(=O)(=O)NCCC3=CCCCC3)ccc2F)cc1,-95.1,
CCc1ccc(CNC(=O)c2sc3ncccc3c2-n2c(C)ccc2C)cc1,-42.3,
Cc1ccccc1-c1ccnc2c(-c3ccc(F)cc3)c(C)nn12,-38.9,
COc1ccc(CNC(=O)c2ccc3c(c2)CCN3S(=O)(=O)c2ccc(C)cc2)cc1,-20.3,
COc1ccc(C(=O)NCC(c2cccnc2)N2CCN(c3ccc(F)cc3)CC2)cc1 (centres undefined),-41.1,
Cc1cccc(Cn2c(SCc3ccc(C(=O)N4CCCCCC4)cc3)nc3ccncc32)c1,-47.9,
COc1ccccc1NC(=O)CSc1nnc(NC(=O)Nc2ccc(C)cc2)s1,-76.3,
O=C(NCCC1=CCCCC1)c1ccc2c(c1)N(Cc1cccc(Cl)c1)C(=O)c1ccccc1S2(=O)=O,15,
CCOc1cc(CNC(=O)c2sc3ncnc(N(C)C4CCCCC4)c3c2C)ccc1OC,-26.3,
CCOc1ccccc1CNC(=O)c1cc2c(=O)n(Cc3ccccc3)ccc2nc1C,-35.4,
COC(=O)c1c(C)oc2ccc(N(C(=O)c3ccncc3)S(=O)(=O)c3cc(C)ccc3C)cc12,-90.5,
Cc1cccc(CNC(=O)C2CCN(S(=O)(=O)c3ccc4c(c3)CCCN4C(=O)C3CCC3)CC2)c1,-40.3,
Cc1ccc(NS(=O)(=O)c2ccc(-c3cnc(C4CC4)o3)cc2)cc1N(C)C,-91.1,
CCn1c(SCc2cccc(Br)c2)nnc1-c1nonc1NC(C)=O,-50.3,
Cc1ccc(Cl)cc1N1CCN(C(=O)c2cnc(N3CCOCC3)c3ccccc23)CC1,-34.6,
COc1ccc(CCNC(=O)c2ccc3c(c2)CCN3S(=O)(=O)c2ccc(C)cc2)cc1,-11.2,
COC(=O)c1c(C)oc2ccc(N(C(=O)c3ccncc3)S(=O)(=O)c3ccc(OC)cc3)cc12,-94.2,
COc1ccc2[nH]cc(CCNC(=O)c3cnn(-c4ccc(C)cc4)c3C3CCN(C(=O)OC(C)(C)C)CC3)c2c1,-37,

Compound,"activity change, positive = activation [%]",Potency
CCCN(C(=O)CCc1nc(-c2ccc(C)cc2)no1)c1ccc(OCC)cc1,-22,
O=S(=O)(NCc1ccc(F)cc1)c1ccc(N2CCCCS2(=O)=O)cc1,-83.7,
CCCCOC(=O)c1ccc(NC(=O)c2sc3nc(C)cc(C)c3c2N)cc1,-52.3,
Cc1ccc(N2C(=O)C(CC(=O)Nc3ccccc3)N(CCC3=CCCCC3)C2=O)cc1 (centres undefined),,6.75 µM (active)
Cc1ccc(CN2CCC(CNC(=O)c3cnn(-c4ccccc4Cl)c3C3CCN(C(=O)OC(C)(C)C)CC3)CC2)cc1,-30.1,
CC(C)c1ccc(NC(=O)CSC2=Nc3ccccc3C3=NC(CCC(=O)NCc4ccc(F)cc4)C(=O)N23)cc1 (centres undefined),-27.6,
O=C(Nc1ccc(Br)cc1)c1ccc(F)c(S(=O)(=O)NC2CCCCCC2)c1,-76.2,
CCOc1ccc(C(=O)N(Cc2cc(OC)c(OC)c(OC)c2)c2ccccn2)cc1,-81.2,
CCCCC(=O)Nc1cccc(-c2nc3ccccc3s2)c1,,3.01 µM (active)
COc1ccc(-c2cc(C(=O)N3CCN(c4ccccc4OC)CC3)c3cc(C(C)C)ccc3n2)cc1,-34.7,
COc1ccccc1CCNC(=O)c1ccc(-c2nc(CSc3ccc(C)cc3)c(C)o2)cc1,-5.99,
CC(=O)c1c(C)oc2ccc(N(C(=O)c3ccncc3)S(=O)(=O)c3ccc(F)cc3C)cc12,-60.5,
CCOc1ccc(N(Cc2ccccc2)C(=O)c2nc(SC)ncc2Cl)cc1,-31,
CCc1ccc(OC(C)C(=O)N2CCC(c3nc4ccccc4s3)CC2)cc1 (centres undefined),-81.1,
CCc1c(C)sc2c1CCN(C(=O)Nc1ccc(F)c(Cl)c1)C2c1ccc(F)cc1 (centres undefined),-76.5,
COc1ccc(CCNc2nc3c(c(=O)n(C)c(=O)n3C)n2Cc2ccc(F)cc2)cc1OC,-52.7,
CCc1ccc2oc(C(=O)NCCc3ccc(OC)c(OC)c3)cc(=O)c2c1,-49.8,
Cc1cc(NC(=O)c2cc(Cl)ccc2Cl)ccc1-c1cc2ccccc2oc1=O,-43.5,
CCCCN(C)C(=O)C1CCCN(c2ncnc3onc(C)c23)C1 (centres undefined),-94.4,
